Where “and” joins values, the source holds several entries; their conditions need not be identical. Equal values may be shown once. Calls of active or inactive are those of the source. Rule for the calls: active = hit-call score of the fitted dose curve at least 0.9, where 1 is the maximum; inactive = score below 0.9.

From PubChem BioAssay (EPA / NIEHS) come the findings set out here.

Read-out in this assay: CD69, CD69 (gene 969)
The assay is described as follows: BSK_SAg_CD69: BioMAP Diversity Plus: SAg Assay for CD69 Biomarker Activity (AID 2283089). The settings on record: primary human HUVEC with PBMC; actives raise or lower the signal. How it is done:
BSK_SAg is a cell-based, multiplexed-readout assay that uses umbilical vein endothelium and peripheral blood mononuclear cells, a human vascular primary cell co-culture, with measurements taken at 24 hours after chemical dosing in a 96-well plate.BSK_SAg_CD69 is one of 10 assay component(s) measured or calculated from the BSK_SAg assay. It is designed to make measurements of enzyme-linked immunosorbent assay, a form of binding reporter, as detected with fluorescence intensity signals by Enzyme-linked immunosorbent assay technology.Data from the assay component BSK_SAg_CD69 was analyzed into 1 assay endpoint. This assay endpoint, BSK_SAg_CD69, was analyzed with bidirectional fitting relative to DMSO as the negative control and baseline of activity. Using a type of binding reporter, gain or loss-of-signal activity can be used to understand changes in the signaling as they relate to the gene CD69. Furthermore, this assay endpoint can be referred to as a primary readout, because this assay has produced multiple assay endpoints where this one serves a signaling function. To generalize the intended target to other relatable targets, this assay endpoint is annotated to the cytokine intended target family, where the subfamily is inflammatory factor.
The levels of cell surface (or secreted, indicated by the prefix "s") biomarker endpoints were measured by ELISA. Overt cytotoxicity to cells in confluent adherent cultures (all systems other than the BT system) was assessed by measuring total protein levels using sulforhodamine B (SRB) staining in parallel cultures at the time of biomarker measurements, indicated as SRB endpoints. For proliferation assays for adherent cell types, individual cell types are cultured at sub-confluence and relative cell numbers quantified by SRB staining at time points optimized for each system (48 h: 3C and CASM3C systems; 72 h: BT and HDF3CGF systems; 96 h: SAg system). SRB was performed by staining cells with 0.1% SRB after fixation with 10% TCA and reading wells at 560 nm.Viability and proliferation of PBMC (T cells) was quantified by Alamar Blue reduction for the SAg and BT systems. For PBMC viability (referred to as PBMC Cytotoxicity within the assay endpoint names), cells were plated (75,000/well in a 96-well plate) and then chemical samples added for 1 h before addition of activators, SEB and TSST-1 (20 ng/mL final concentration each). Cells were incubated for 90 h. Then, Alamar Blue (20 uL/well) (Invitrogen, Cat DAL1100) was added for 6 h, and the plates were read with a fluorescence microplate reader at 546/580 nm (excitation/emission). For PBMC proliferation, cells were plated and activated as above but incubated for only 16 h prior to addition of Alamar Blue. Plates were read after 6 h.
Consider `CCOC(=O)c1ccccc1C(=C1C=C(Br)C(=O)C(Br)=C1)c1cc(Br)c(O)c(Br)c1`, for which the concentration at half-maximal activity (AC50) (usually the concentration at which the activity in the assay is half-maximal) is 15.1 µM (active) and 15.6 µM (active).

On to `CCCCCCCCc1ccc(Nc2ccc(CCCCCCCC)cc2)cc1`, for which the result was inactive.

As to `CCOc1nc(F)cc2nc(S(=O)(=O)Nc3c(Cl)cccc3C(=O)OC)nn12`, the result was inactive.

As for `CC(C)(c1cc(Br)c(OCCO)c(Br)c1)c1cc(Br)c(OCCO)c(Br)c1`, the half-maximal activity concentration (AC50) is 2.31 µM (active).

`C=CCOc1c(Br)cc(Br)cc1Br`: the result was inactive.

For the compound `COc1ccc2nc(N)sc2c1`, the outcome was inactive.

Take `c1ccc2c(c1)ccc1cc3c(ccc4ccccc43)cc12`: the result was inactive.

Regarding `CCCCCCCCCCCCCCCC[N+](C)(C)CC`, the AC50 is 1.78 µM (active).

On to `CCO[Si](C)(OCC)OCC`, for which the outcome was inactive.

On to `O=C(Cl)c1cc(C(=O)Cl)cc(C(=O)Cl)c1`, for which the half-maximal activity concentration (AC50) was 31.9 µM (active).

For `O=c1c2ccccc2oc2ccccc12`, the result was inactive.

Turning to `CCCCC(CC)COCC1CO1` (stereo not given), the result was inactive.

As to `CC1OC1C1CCC2(C)OC2C1` (stereo not given), the result was inactive.

For the compound `CCCCNc1ccc(NCCCC)c2c1C(=O)c1ccccc1C2=O`, the result was inactive.

On to `C=C[Si](OC(C)=O)(OC(C)=O)OC(C)=O`, for which the outcome was inactive.

Consider `C=CC=CC=CCCCCC`, for which the result was inactive.

Consider `CCO[Si](CCCN=C=O)(OCC)OCC`, for which the result was inactive.

Regarding `C=CCOCC(O)CCl` (stereo not given), the outcome was inactive.

For the compound `c1ccc2c(c1)ccc1ncccc12`, the outcome was inactive.

With `c1ccc(-c2ccccn2)nc1`, the outcome was inactive.

On to `O=C(Nc1ccccc1SSc1ccccc1NC(=O)c1ccccc1)c1ccccc1`, for which the half-maximal activity concentration (AC50) was 2.01 µM (active).

As for `Nc1ccc(N)c(Cl)c1`, the half-maximal activity concentration (AC50) is 22.9 µM (active) and 18.4 µM (active).

`O=Nc1ccc(O)cc1`: the outcome was inactive.

For `C=CC(=O)OCC(Br)CBr` (stereo not given), the AC50 was 10.2 µM (active).

Turning to `C/C=C\C/C=C/CCCCCCCCOC(C)=O`, the AC50 is 20 µM (active).

Consider `O=C1CCCN1CCO`, for which the outcome was inactive.

For the compound `O=C(c1ccc(O)cc1)c1ccc(O)cc1O`, the result was inactive.

`CO[Si](OC)(OC)c1ccccc1`: the result was inactive.

In the case of `CN1C(=O)N(C)C(O)C1O` (stereo not given), the outcome was inactive.

For the compound `S=C(NC1CCCCC1)NC1CCCCC1`, the outcome was inactive.

Consider `COCc1c(C(C)C)nc(C(C)C)c(/C=C/[C@@H](O)C[C@@H](O)CC(=O)O)c1-c1ccc(F)cc1`, for which the AC50 is 0.0293 µM (active).

Take `C#CC1(O)CC[C@H]2[C@@H]3CCC4=CCCC[C@@H]4[C@H]3CC[C@@]21C` (stereo not given in full): the half-maximal activity concentration (AC50) was 29.7 µM (active).

Regarding `CC(C)C(=O)C(C)C`, the result was inactive.

Take `CCCCC(CC)COC(=O)c1ccccc1O` (stereo not given): the result was inactive.

Take `N#[N+]c1ccc2c(S(=O)(=O)[O-])cccc2c1O`: the result was inactive.
